# Source: PubChem BioAssay AID920 (The Scripps Research Institute Molecular Screening Center, 2007)
# The whole screen tested about 200,000 compounds, of which about 700 (0.35%) were called active. The sample holds actives, similar compounds and a random draw of the others, so the mix is not that of the screen.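 Rule for the calls: active = inhibition above a set limit, the mean inhibition across all tested compounds plus 3 SD (cut at about 34% in these data); inactive = the rest.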
# Assay: STAT1 signaling inhibitors, primary screen, cell-based, HTS, luciferase reporter (AID 920);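 note: 0% = IFN-gamma with DMSO and 100% = IFN-gamma with 300 µM nifuroxazide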
# Conditions: NIH 3T3 STAT1-luciferase reporter, IFN-gamma, luminescence; at 5.5 µM; hits give high values
row,Structure (SMILES),inhibition
1,CCC(C)NC(=O)c1c(N)n(/N=C/c2cccs2)c2nc3ccccc3nc12 (stereo unspecified),39.4% (active)
2,Cc1nn(C)c(C)c1CN(C(=O)CCc1nnc(Cc2c[nH]c3ccccc23)o1)C(C)C,-1.77% (inactive)
3,COc1cc(/C=N/NC(=O)c2ccccc2)ccc1OS(=O)(=O)c1ccccc1,-17.2% (inactive)
4,CCOc1ccc(NC(=O)CSc2ncnc3c2sc2ccccc23)cc1,1.83% (inactive)
5,COc1cccc(-c2nn(-c3ccccc3)cc2/C=C(\C#N)C(=O)NCCCn2ccnc2)c1,-6.77% (inactive)
6,COc1cccc(-c2nc3cc(C)ccc3o2)c1,-6.24% (inactive)
7,CN(C)CCNC(CC(=O)Nc1ccc(Cl)c(Cl)c1)C(=O)O (stereo unspecified),0.9% (inactive)
8,Cc1ccc2[nH]cc(CCNC(=O)c3ccc([N+](=O)[O-])cc3)c2c1,-1.14% (inactive)
9,Cn1c(N)c(C(=O)COC(=O)/C=C/c2ccc(OC(F)F)cc2)c(=O)n(C)c1=O,5.58% (inactive)
10,NS(=O)(=O)c1cccc(NC(=O)CSc2nc3ccccc3n2-c2ccccc2)c1,55.1% (active)
11,S=C(Nc1ccc2c(c1)OCO2)N1CCCC1,-9.5% (inactive)
12,CCn1c(SCC(=O)Nc2ccc(OC)c(OC)c2)nnc1-c1c[nH]c2ccccc12,3.46% (inactive)
13,CCOC(=O)C1C(c2ccc(Cl)cc2)NC(=S)NC1(O)C(F)(F)F (stereo unspecified),10.5% (inactive)
14,CCOc1ccc(OCc2cccc(C(=O)N(CC)CC)c2)cc1,61% (active)
15,CCNc1ccc(C(=O)OCC(=O)N2c3ccccc3NC(=O)C2(C)C)cc1[N+](=O)[O-],4.43% (inactive)
16,Cc1nc2ccccc2c(C)c1C(=O)c1ccc(F)cc1,15.9% (inactive)
17,COc1cc2c(C(=O)N3CCN(C)CC3)c(CSc3ccccc3)n(C)c2cc1Br,10.4% (inactive)
18,O=C(Nc1ccc2c(c1)OCCO2)c1cnccn1,-23.3% (inactive)
19,Cc1nn(C)cc1C(=O)Nc1ccccc1Br,-7.01% (inactive)
20,CCCC(=O)Nc1ccccc1N1CCN(C(=O)c2ccccc2)CC1,34.8% (active)
21,c1ccc(C2CNCc3c2ccc2ccccc32)cc1 (stereo unspecified),14.8% (inactive)

row,Structure (SMILES),inhibition
1,C/C(=N/NC(=O)C1COc2ccccc2O1)c1ccco1 (stereo unspecified),-4.92% (inactive)
2,CCN(CC)C(=O)c1ccc(O)c(OC)c1,1.97% (inactive)
3,CCOC(=O)N1CCN(C(=O)CSc2nnc(-c3c[nH]c4ccccc34)n2CCOC)CC1,37.2% (active)
4,Cc1ccsc1C(=O)OCC(=O)c1cc(C)n(CC2CCCO2)c1C (stereo unspecified),77.5% (active)
5,CC(C)/C=N/NC(=O)c1cc(Br)ccc1O,11.2% (inactive)
6,O=C(c1ccc(S(=O)(=O)c2ccccc2)cc1)N1CCCCCC1,14.2% (inactive)
7,O=C(Nc1nc2ccc([N+](=O)[O-])cc2s1)c1ccc(S(=O)(=O)N2CCCc3ccccc32)cc1,12.3% (inactive)
8,CCn1c(CSc2nc(C)cc(C)n2)nnc1SCC(N)=O,-4.79% (inactive)
9,CCN(/N=C/c1ccccc1)c1cc(=O)n(C)c(=O)[nH]1,1.47% (inactive)
10,CCn1c2ccccc2c2cc(NC(=O)COC(=O)c3cc(S(=O)(=O)N4CCCCC4)ccc3Cl)ccc21,5.58% (inactive)
11,Brc1ccc2nc(N3CCCC3)sc2c1,-39.3% (inactive)
12,O=C(c1cccc([N+](=O)[O-])c1)N1CCN(C(=O)c2ccco2)CC1,1.07% (inactive)
13,CCCCOC(=O)CCCc1ccc([N+](=O)[O-])cc1[N+](=O)[O-],6.62% (inactive)
14,CCC(=O)Nc1ccccc1N1CCN(S(C)(=O)=O)CC1,2.52% (inactive)
15,O=C(NC(Nc1nc2ccc([N+](=O)[O-])cc2s1)(C(F)(F)F)C(F)(F)F)c1ccccc1,60.6% (active)
16,Cc1cccc(-n2c(SCC(=O)Nc3cccc(S(=O)(=O)NC4=NCCCCC4)c3)nc3ccccc3c2=O)c1C,-1.66% (inactive)
17,O=C(O)CCC(=O)Nc1nc2ccc([N+](=O)[O-])cc2s1,-0.97% (inactive)
18,O=C(C1CCN(C2CCN(Cc3ccc4cc(F)ccc4n3)CC2)CC1)N1CCCC1,2.2% (inactive)
19,CCOC(=O)C(=CNc1cccc(C)n1)C(=O)OCC,43.5% (active)
20,O=C1CC(c2c(F)cccc2Cl)C(n2cncn2)C(O)=C1C1NCCc2ccccc21 (stereo unspecified),-3.15% (inactive)
21,C#CCOCCOCCOCCNc1nc(N2CCN(C(=O)[C@H](C(C)C)n3cc(CCO)nn3)CC2)nc(N2CCN(C(=O)[C@H]([C@@H](C)CC)n3cc(CCCN=C(N)N)nn3)CC2)n1,-0.51% (inactive)

row,Structure (SMILES),inhibition
1,O=C(COC(=O)CCc1ccc(S(=O)(=O)N2CCOCC2)cc1)Nc1cccc(Cl)c1,-8.09% (inactive)
2,O=C(COc1ccccc1)Nc1ccc(N2CCN(C(=O)c3cccs3)CC2)cc1,-5.48% (inactive)
3,N/C(=N\OC(=O)Cc1ccccc1[N+](=O)[O-])c1ccc(Br)cc1,0.32% (inactive)
4,CC1=C(C)CC(C(=O)NC(C)CCc2ccccc2)C(C(=O)O)C1 (stereo unspecified),-0.81% (inactive)
5,O=C(O)c1cccc(NC(=S)N/N=C/c2c[nH]c3ccccc23)c1,58% (active)
6,CC1c2nc3ccccc3n2C(CC(=O)NCCCN2CCOCC2)C(=O)N1Cc1ccccc1 (stereo unspecified),6.33% (inactive)
7,Cc1cc(N2CCN(Cc3ccc4c(c3)OCO4)CC2)n2ncnc2n1,6.31% (inactive)
8,Cc1ccc(C)c(-n2nnnc2SCC(=O)c2c(N)n(C)c(=O)n(C)c2=O)c1,-0.37% (inactive)
9,O=c1cnnc(Nc2ccccc2F)[nH]1,-3.73% (inactive)
10,O=C(O)c1ccc(N/N=C/c2ccc3ncccc3c2)cc1,37.4% (active)
11,Brc1ccc(-c2csc(N/N=C/c3ccc4c(c3)OCO4)n2)cc1,-12.1% (inactive)
12,COc1ccccc1CNC(=O)c1ccc(SC)cc1OC,-9.83% (inactive)
13,Cc1ccc(C(C[N+](=O)[O-])c2c(C)cc3ccccn23)cc1 (stereo unspecified),10.7% (inactive)
14,Cc1cc(Cl)ccc1OCCCC(=O)NCc1ccncc1,-1.56% (inactive)
15,Cc1cc(C)nc(Nc2ncn[nH]2)n1,-2.94% (inactive)
16,Cc1cc(C2=NNC(=Nc3ccc(S(=O)(=O)N4CCOCC4)cc3)SC2)c(C)n1CC1CCCO1 (stereo unspecified),-1.28% (inactive)
17,CS(=O)(=O)N(Cc1ccccc1)c1ccc(C(=O)NN=C2CCCCCC2)cc1,6.58% (inactive)
18,C=CCn1c(CCc2ccc(OC(C)C)cc2)n[nH]c1=S,-6.91% (inactive)
19,Cc1ccc(-n2c(SCC(=O)Nc3ncc(Cl)cc3Cl)nc3ccccc32)cc1,12.4% (inactive)
